VDR inhibitor: Inhibitors of the vitamin D receptor (VDR): qHTS | Vitamin D3 receptor (Homo sapiens), P11473 | VDR-SRC2-3 peptide fluorescence polarization, 2 h | Potency, µM, for the others: max response, negative = inhibition, actives largely listed as inhibitors | 0.93% of 400,000 active | AID 504847, 2011; further: potency means the concentration at half of the fitted maximal effect; on the % scale 0 is the no-effect control and ±100 the full control effect
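Inhibition of the VDR/SRC2-3 peptide interaction is quantified by fluorescence polarization. Compounds (23 nl, pintool) incubate with the reagents for 2 hours at ambient room temperature.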
WRN inhibitor: qHTS for Inhibitors of WRN Helicase; WRN helicase unwinding, fluorescent forked duplex, kinetic; Potency, µM (titrated, usually from 114 µM), without a hit: at the highest dose activity change, negative = inhibition, actives largely listed as inhibitors; 0.46% of 360,000 active; further: potency means the concentration at half of the fitted maximal effect; on the % scale 0 is the no-effect control and ±100 the full control effect; nearly all actives have a fitted effect of over 55% in size
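Screening of the MLSMR collection measured strand separation of a quenched forked DNA duplex (100 nM) by 20 nM WRN with 2 mM ATP, all final. Compounds were preincubated with enzyme 15 min at room temperature.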
PLK1 PBD inh: qHTS for Inhibitors of PLK1-PDB (polo-like kinase 1 - polo-box domain): Primary Screen | Serine/threonine-protein kinase PLK1 (Homo sapiens), P53350 | Plk1 PBD binding of FITC phosphopeptide, fluorescence polarization | Potency, µM, for the others: max response, negative = inhibition, actives largely listed as inhibitors | 2.8% of 360,000 active | AID 720504, 2013; further: potency means the concentration at half of the fitted maximal effect; series mostly up to about 57 µM; on the % scale 0 is the no-effect control and ±100 the full control effect; nearly all actives have a fitted effect of over 65% in size
Target sequence (P53350 whole entry, looked up, the tested form may be a part): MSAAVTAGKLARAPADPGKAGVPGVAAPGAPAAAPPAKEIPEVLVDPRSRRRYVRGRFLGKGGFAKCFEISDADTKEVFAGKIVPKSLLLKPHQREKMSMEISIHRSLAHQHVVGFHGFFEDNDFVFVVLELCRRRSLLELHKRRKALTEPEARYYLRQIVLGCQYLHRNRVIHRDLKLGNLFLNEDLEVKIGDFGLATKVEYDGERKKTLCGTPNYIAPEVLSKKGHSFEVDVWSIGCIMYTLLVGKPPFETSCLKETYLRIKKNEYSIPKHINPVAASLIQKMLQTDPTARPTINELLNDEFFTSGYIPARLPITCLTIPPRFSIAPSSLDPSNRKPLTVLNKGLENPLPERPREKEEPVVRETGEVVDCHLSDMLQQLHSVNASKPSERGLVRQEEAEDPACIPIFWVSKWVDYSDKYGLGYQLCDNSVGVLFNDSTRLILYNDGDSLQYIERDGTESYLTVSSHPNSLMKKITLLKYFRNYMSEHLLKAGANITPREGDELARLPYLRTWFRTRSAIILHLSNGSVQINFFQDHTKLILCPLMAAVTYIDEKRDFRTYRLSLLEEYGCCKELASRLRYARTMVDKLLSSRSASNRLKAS
FEN1 inhibitor: qHTS Assay for the Inhibitors of Human Flap endonuclease 1 (FEN1); P39748; Recombinant FEN1 flap cleavage, fluorescence, 15 min; Potency, µM (highest dose often 114 µM), for inactives: at the highest dose activity change, negative = inhibition, usual class: inhibitors; 0.35% of 390,000 active; AID 588795, 2011; further: potency means the concentration at half of the fitted maximal effect; on the % scale 0 is the no-effect control and ±100 the full control effect; nearly all actives have a fitted effect of over 65% in size
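FEN1 at 10 nM, compound pretreatment for 15 min (room temperature), 50 nM final substrate to initiate; endpoint reads at 0 and 15 min; DMSO-only plates used as vehicle background.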
PI5P4Ka inh: qHTS for Inhibitors of phosphatidylinositol 5-phosphate 4-kinase (PI5P4K); max response, %; 1.2% of 330,000 active; PI5P4Kalpha enzyme, ADP-Glo luminescence, 60 min; active compounds read low; active means max response of -50% or lower; inconclusive means between -30% and -50%; inactive means -30% or higher; further: value at the top dose of about 77 µM; on the % scale 0 is the no-effect control and ±100 the full control effect
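Single end-point luminescence (ADP-Glo) quantified ADP from PI5P4Kalpha turnover; ATP 5 microM final, 1 h at RT, 0.1% CHAPS and 0.28 mM EGTA in HEPES pH 7.4.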
TCR activator: Activators of T cell receptors: qHTS campaign. primary human leukocytes, anti-CD3, IL-2 HTRF, 48 h. Potency, µM (titrated, usually from 9.22 µM), for inactives: at the highest dose activation of IL-2 secretion, usual class: activators. 330,000 tested, under 10 active. AID 504894, 2011; further: % of control where 0% means no effect
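48 hr co-incubation of compounds, a-CD3 beads and primary human leukocytes; IL-2 quantified homogeneously by HTRF with anti-IL-2 K and d2 conjugates.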
Starred values were filed as active, the others as inactive; u = inconclusive; x = no result shown; [ ] = remark or other dose. Shown are actives, neighbours in structure and some others; about 3.7% of the full set was active somewhere. Unless noted, the call rests on the fitted dose curve; in most records, active means well fitted curve in the direction sought with a large enough effect; inconclusive means small, poorly fitted or top-dose-only effect, or another doubt; inactive means no such curve, though single readings can be large; an effect the other way counts as inactive or inconclusive.

SMILES	VDR inhibitor	WRN inhibitor	PLK1 PBD inh	FEN1 inhibitor	PI5P4Ka inh	TCR activator
O=C1C=CC(=O)N1c1ccc(O)cc1	25µM*	-8%	17µM*	-33%	-19	2%
S=c1[nH]nc(-c2ccc(Cl)cc2Cl)n1Cc1ccccc1	28µM*	u	3.8µM*	4%	u	5%[46.1 µM]
CCOC(=O)c1c(NC(=O)CCC(=O)N(CC)CC)sc2c1CC(C)(C)OC2	-18%	-11%	-19%	13%	1	5%
Cc1c(Cl)ccc2sc(N3CCN(C(=O)CS(=O)(=O)c4ccccc4)CC3)nc12	9%	x	x	-4%	x	x
COc1ccc(-c2cc3ccc(O)c(CN4CCC(C)CC4)c3oc2=O)cc1OC	17%	x	x	1%	x	x
Cc1cccc(N2C(=O)N(CC(=O)C(C)(C)C)c3ccccc3S2(=O)=O)c1C	11%	x	x	-10%	x	x
CCCNC(=O)c1nc(C)n(-c2ccc([N+](=O)[O-])cc2)n1	8%	-10%	27µM*	-4%	-26	1%
O=C(c1ccc(Br)cc1)N1CCC(C(=O)N2CCN(c3ccccc3)CC2)CC1	8%	-6%	5%	-17%	7	-2%
C=CCn1c(NC(=O)c2ccccc2Cl)c(C#N)c2nc3ccccc3nc21	35µM*	-11%[11.6 µM]	-29%	u	x	2%
Cc1ccccc1OCC(=O)OCC(=O)NCc1ccco1	-9%	7%	-5%	-3%	-5	5%
C[C@@]1(C(=O)O)NCCc2cc(O)c(O)cc21	-12%	x	x	x	x	x
O=C(O)c1ccc(CSc2nc(-c3ccc(Cl)cc3)cc(C(F)(F)F)n2)cc1	0%	-31%	21µM*	1%	x	x
CCC(C)NC(=O)CCSc1nc(-c2ccc(OC)cc2)cc(C(F)(F)F)n1 (stereo unspecified)	-1%	x	x	9%	x	x
Cc1ccc(NC2CCCN(C(=O)CSc3ccccn3)C2)cc1C (stereo unspecified)	u	-33%	24µM*	-11%	-6	1%
[O-]c1n[n+](-c2ccc(Cl)cc2)cc2ccccc12	u	-8%	3.4µM*	-6%	-16	3%
COc1ccc(NS(=O)(=O)c2ccc(O)c(NC(=O)c3cc4c(C)nn(-c5ccc(F)cc5)c4s3)c2)cc1	-11%	u	75µM*	56µM*	-25	-3%[46.1 µM]
CCC1(c2ccccc2)C(=O)N(C(=O)OC(C)(C)C)N1C(=O)OC(C)(C)C (stereo unspecified)	6%	-7%	-14%	-16%	7	8%
CC1CCN(C(=S)c2ccccc2O)CC1	u	-2%	15µM*	-15%	x	5%
COc1ccc(NC(=O)c2cc(S(=O)(=O)N3CCCC(C)C3)cn2C)c(OC)c1 (stereo unspecified)	-12%	x	x	-10%	x	x
CCOC(=O)c1ccc(NC(=O)c2nc(SC(C)C)ncc2Cl)cc1	1%	x	x	-1%	x	x
COc1cccc(C(=O)Nc2ccccc2-c2nnc(-c3cccc(OC)c3)o2)c1	-2%	x	x	12%	x	x
O=C(CN1C(=O)CC(c2ccco2)Sc2ccccc21)Nc1ccccc1F (stereo unspecified)	79µM*	u	-22%	-7%	u	-5%[46.1 µM]
Cc1ccc2cc(C3CC(c4ccco4)=NN3C(=O)CCC(=O)O)c(Cl)nc2c1 (stereo unspecified)	32µM*	-18%	u	-2%	-16	-6%[46.1 µM]
CCSC(=O)N1CCN(/[N+]([O-])=N/Oc2ccc([N+](=O)[O-])cc2[N+](=O)[O-])CC1	x	x	x	-12%	x	x
O=c1[nH]c(-c2ccccn2)nc2sc(-c3ccccc3)cc12	79µM*	-35%	11µM*	-20%	u	-18%
SMILES	VDR inhibitor	WRN inhibitor	PLK1 PBD inh	FEN1 inhibitor	PI5P4Ka inh	TCR activator
O=C(N/N=C/c1ccco1)C1CC1c1ccccc1 (stereo unspecified)	3%	-32%	-21%	-4%	-50*	-2%[46.1 µM]
CCOC(=O)CC1=NN(c2ccccc2)C(=O)/C1=C\c1ccc(OC)cc1OC	50µM*	u	2.7µM*	u	-4	0%
O=C(C1CCN(S(=O)(=O)c2cccs2)CC1)N1CCN(c2ccccc2F)CC1	-3%	x	x	7%	x	x
CN(CC(=O)Nc1cccc(F)c1)C(=O)c1ccc(N2C(=O)c3ccccc3C2=O)cc1	-18%	3%	-7%	2%	4	-1%
Cc1ccc(NC(=O)c2cc3c(=O)n(Cc4ccco4)ccc3nc2C)cc1C	1%	x	x	5%	x	x
COc1cc(/C=C2/S/C(=N/S(=O)(=O)c3ccccc3)NC2=O)c([N+](=O)[O-])cc1OC	-8%	u	27µM*	-8%	u	0%
C=C(C(=O)c1ccccc1)C(NC(C)(C)C)c1ccccc1 (stereo unspecified)	u	-3%	-16%	-2%	1	-6%
CC1CCN(S(=O)(=O)c2ccc3c(ccc(=O)n3CC(=O)Nc3cccc(F)c3)c2)CC1	21%	x	x	13%	x	x
CCOc1ccc(CCNC(=O)Cn2ncc3c(=O)oc4ccc(C)cc4c32)cc1	5%	x	x	1%	x	x
CCCN1C(=S)SC(C)(C)C1/[N+]([O-])=C/c1cccnc1 (stereo unspecified)	-4%	17%	24µM*	3%	2	3%
CSCC[C@H](NC(=O)[C@H](CCCNC(=N)N)NC(=O)[C@H](Cc1ccc(O)cc1)NC(=O)[C@@H]1CCCN1C(=O)CNC(=O)[C@H](CCC(=O)O)NC(=O)[C@H](CC(=O)O)NC(=O)[C@H](CCCCN)NC(=O)[C@H](CCCCN)NC(=O)[C@H](CCC(=O)O)NC(=O)[C@H](C)N)C(=O)N[C@@H](CCC(=O)O)C(=O)N[C@@H](Cc1cnc[nH]1)C(=O)N[C@@H](Cc1ccccc1)C(=O)N[C@@H](CCCNC(=N)N)C(=O)N[C@@H](Cc1c[nH]c2ccccc12)C(=O)NCC(=O)N[C@@H](CO)C(=O)N1CCC[C@H]1C(=O)N1CCC[C@H]1C(=O)N[C@@H](CCCCN)C(=O)N[C@@H](CC(=O)O)C(=O)O	-2%	x	x	x	x	x
C=CCn1c(C)cc(C(=O)Cn2ncc(Cl)c(Cl)c2=O)c1C	-19%	u	-22%	-12%	-72*	5%[46.1 µM]
CCOc1ccc(-c2csc(/C(C#N)=C\c3ccc(O)c([N+](=O)[O-])c3)n2)cc1	-2%	u	19µM*	79µM*	u	-18%[46.1 µM]
COc1cc(CN2CCCC(CO)(Cc3cccc(Cl)c3)C2)cc2c1OCO2 (stereo unspecified)	u	-5%	21µM*	-27%	2	7%
Cc1cc(C)cc(NC(=O)CSCc2cc(=O)c3cc(Cl)ccc3[nH]2)c1	12%	x	x	1%	x	x
CCOCCCNC(=O)/C(C#N)=C/c1cc(Br)c(O)c(Br)c1	-13%	-1%	21µM*	-2%	-101*	2%
COC(=O)CN1C(=O)S/C(=C/c2ccc(N3CCCCC3)o2)C1=O	32µM*	u	86%	-11%	x	6%
O=C(NCc1ccccc1F)C12CC3CC(CC(C3)C1)C2	-13%	3%	-16%	-1%	1	8%
COc1ccc(CCNC(=O)c2cc(-c3ccccc3O)n[nH]2)cc1OC	-1%	8%	-2%	-2%	-1	1%
COc1ccc(C(=O)CSc2nnc(-c3ccco3)n2C)cc1	-13%	4%	-12%	-6%	x	0%

Screening results (PubChem)
